According to the supplement of paper PMC6555819:

Legend:
Test in all cases: PBM binding z-score (relative to random genomic background probes); higher = stronger binding; sequences stand for … in GC…GCGATTGACAGCGTAGAATGAAGG
[1] = test system: RARb homodimer (NR concentration 270 nM)
Procedure, shortened: (§1)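 Regression normalization was applied to scanned fluorescence from custom Agilent 4×180K protein-binding microarrays. Before scanning, arrays were incubated 1 h with ligand-free nuclear receptor dimers, and binding was detected with antibodies against each partner (one per run). Binding z-scores use the random background probes as reference.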

[2] = test system: RARg:RXRa (NR concentration 270 nM, RXRa partner concentration 90 nM)
Procedure, shortened: as §1

[3] = test system: RARg homodimer (NR concentration 270 nM)
Procedure, shortened: as §1

[4] = test system: RXRa DBDmut IVT, anti-RXR (DBD mutation: RXRa K156A/R161A, NR concentration 90 nM)
Procedure, shortened: as §1

[5] = test system: RXRa homodimer (NR concentration 180 nM)
Procedure, shortened: as §1

[6] = test system: THRa:RXRa (NR concentration 90 nM, RXRa partner concentration 90 nM)
Procedure, shortened: as §1

[7] = test system: THRa homodimer (NR concentration 90 nM)
Procedure, shortened: as §1

[8] = test system: VDR homodimer (NR concentration 270 nM)
Procedure, shortened: as §1

Row | Sequence | PBM binding z-score [1] | PBM binding z-score [2] | PBM binding z-score [3] | PBM binding z-score [4] | PBM binding z-score [5] | PBM binding z-score [6] | PBM binding z-score [7] | PBM binding z-score [8]
1 | GCTGCTAGGTCAGTTTGGTCAGCTAACGGGTACG | 2.43 | 2.29 | 3.29 | 0.863 | 0.8 | 1.36 | 0.147 | 0.564
2 | TAGCCTAGGTCATGCGGGCCAGTATCGTGTCGGC | 2.77 | 4.03 | 4.3 | 0.371 | 3.1 | 2.88 | 1.17 | 0.528
3 | ACTAGCAGGCCAAGGCTCACTCAAGATTAGTCCG | -0.234 | -0.222 | 0.0156 | -0.206 | -0.0748 | -0.43 | -0.144 | -0.802
4 | TCTTGTAGATCAACAGGAGATTAAGAAAGATCGA | -1.12 | -0.112 | -0.181 | 0.2 | 0.147 | -0.777 | -1.13 | -0.417
5 | ACTATTAGTTGAGTCGAGGGCAACCGATAGGTTG | 1.2 | 0.788 | 0.802 | 0.52 | 0.607 | 2.3 | 0.603 | 1.05
6 | CGAAGGAGGGCATGAGTTGATAGCAAATGCCGAT | 0.409 | 0.997 | 1.45 | 0.567 | 0.619 | 0.292 | -0.803 | 0.969
7 | AGAACGAGTGCAATGAGTTGATAGCACGGGTGGC | -0.553 | 0.1 | -0.109 | 2.82 | 0.283 | -0.264 | -1.03 | 4.06
8 | TCGCGGAGGACACGAAGGTCAGAGCTTTCCAGAG | 3.67 | 3.06 | 3.52 | 0.372 | 1.64 | 2.62 | 0.443 | 1.19
9 | GCATATAGGTAATGCAAGGTGAAAGTCCGATTGT | 0.843 | 0.513 | 0.479 | 0.239 | 0.519 | 4.1 | 0.825 | -0.0965
10 | GTACCAAGGTGAATAGGTCGTGGATGAGTAGGCG | 2.29 | 3.12 | 1.51 | -0.652 | 2.44 | 1.91 | 0.648 | -0.0897
11 | CGTCCAAGTTCAGAGAGGTCAGTGAATGCCGAGT | 4.58 | 4.46 | 5 | 4.24 | 3.48 | 3.14 | 1.43 | 7.06
12 | CCTTACGGGGCACTCCAGGTTATAGCATCGGAGT | 0.528 | 0.714 | 0.823 | -0.513 | 0.523 | 3.58 | -0.229 | 0.0884
13 | TCTTGTAGATCGGCAGGTTAAGAAAGCTGGCCAA | 0.124 | -0.0429 | -0.399 | 0.729 | 0.269 | 0.308 | -0.309 | -0.0576
14 | ATCTCTAGGAAACAAGTTCAGTGAAAGAGAGGAC | 1.32 | 1 | 0.918 | 0.688 | 0.725 | 0.835 | 0.164 | 2.27
15 | GCTAGCAGGCCATTTGGGACACTCAATGACGGGC | -0.366 | -0.267 | 0.308 | -0.237 | -0.122 | 0.63 | -0.00643 | -0.65
16 | CCTACTGGGCCGTCAGGTCATTGATATCAACGTT | 2.18 | 1.33 | 1.37 | 0.28 | 1.11 | 3.18 | 3.49 | 1.16
17 | CAAACTAGGTCAAGATGTCAAAGTCCGCTTCCCG | 3.53 | 4.72 | 5.27 | 1.76 | 3.43 | 2.86 | 1.04 | 0.881
18 | GGAACGAGGCCAAAGTTGATAGCATCTGTCGACG | 0.373 | 0.787 | 0.688 | 0.917 | 0.814 | 0.667 | -0.899 | -0.181
19 | GCTAGCAGGCCATTTGGGTCACTGAATGACGGGC | 1.94 | 0.989 | 1.4 | 0.125 | 0.735 | 1.95 | 0.65 | 0.43
20 | TCAGACAGGTGGAGGTAACTCAGGTACGCAGTCG | 0.41 | -0.00603 | -0.245 | 0.723 | 0.574 | 1.48 | 0.639 | -0.21
21 | ATAGACAGGTGAGTGAAGGTAACTCAGCTGGACG | 0.264 | 0.515 | 0.582 | -0.459 | 0.665 | 1.68 | -0.333 | -0.359
22 | CCTACTGGGCCGAAAAGGTCATTGATGCCGATAA | 4.31 | 4.56 | 3.89 | 0.386 | 4.95 | 3 | 0.639 | 2.13
23 | TGAATGAGGTTAAAGATCGGGGAACGTGGCGTCG | 0.987 | 2.41 | 1.24 | 1.35 | 3.31 | 2.55 | 0.447 | 0.818
24 | GCTAGGAGGCCATTTGGGTCACTCAATGACGGGC | 2.18 | 1.5 | 2.23 | 0.724 | 0.924 | 2.33 | 0.78 | 1.29
25 | TCATAGAGGTAAAGGTGAAAGTCGAACGATATGA | 1.69 | 1.9 | 1.52 | 0.528 | 2.39 | 1.67 | -0.473 | -0.362
26 | CCTGCTAGGTCGTGGTCAGCTAATCTACAGTATG | 1.21 | 0.958 | 1.4 | 0.759 | 0.607 | 0.876 | 0.18 | -0.0912
27 | GGATCGAGGGCAAGTTGATAGCAGAGTTTGATGG | 1.54 | 1.6 | 1.96 | 1.95 | 0.72 | 1.26 | 0.374 | 2.06
28 | CGAGCTAGGTCAAGGACAGTGAATCTCCGCACGC | 2.95 | 3.8 | 4.67 | 1.27 | 2.28 | 3.02 | 1.62 | -0.0669
